The entries come from a sample that favours hits as a whole.
Pf Dd2 inh = blocks in vitro growth of P. falciparum Dd2; 120,000 compounds, 4.3% hits; P. falciparum Dd2 growth, SYBR Green, 72 h; AID 1347417; Potency, µM (series often up to 28.9 µM), without a hit: at the highest dose activity, negative = inhibition, most hits filed as inhibitors; active means well fitted inhibition curve with a large enough effect;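 further: plate controls were DMSO vehicle for no effect and reference drug for full effect; nearly all actives have a fitted effect of over 65% in size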
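Infected erythrocytes (Dd2, 0.3% parasitemia, 2.5% hematocrit final) are added to compound in RPMI-1640/Albumax II medium, grown 72 h at 37C in low oxygen, then lysed with saponin/Triton-X containing SYBR Green and read by fluorescence.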
Starred values were filed as active, the others as inactive; i = inactive; [ ] = another dose, or the depositor's remark. Potency means the concentration at half of the fitted maximal effect.

SMILES	Pf Dd2 inh
CCOc1ccccc1NC(=O)N1CCCn2nc(C)cc21	i[5.79 µM]
CC1CCCN(Cc2cn3c(-c4cccc(Br)c4)nnc3s2)C1 (stereo not drawn)	22%
O=C1NC2(CCN(C(=O)c3ccc4c(c3)OCO4)C2)Oc2ccccc21 (stereo not drawn)	-19%
Cc1ccc(Nc2nnc(-c3ccc(C)c(S(=O)(=O)N4CCN(C)CC4)c3)c3ccccc23)c(C)c1	7.9µM*
Cc1ccc(C(=O)N2CCc3sc(C(=O)O)cc3C2)cc1	18%
CN1CCC(C(=O)N2Cc3ccccc3CC3(CCCN(Cc4cccnc4)C3)C2)CC1 (stereo not drawn)	8.9µM*
COc1ccc(CC(=O)NC2CCN(c3cc(-c4ccc(Cl)cc4)[nH]n3)CC2)cc1	-15%
Cc1cccc(C)c1Oc1ncccc1CNC(=O)CCN1CCCCO1	-16%
O=C(N[C@H]1[C@H]2CCO[C@H]2[C@@H]1N1CCCCC1)c1ccccc1-c1nn[nH]n1	-7%
CCOc1ccc(CC(=O)NC2CCN(c3cc(-c4ccc(F)cc4)[nH]n3)C2)cc1OCC (stereo not drawn)	-10%
Cc1nc(CN2C(=O)OC3(CCN(C(=O)Cc4ccccc4)CC3)C2(C)c2ccccc2)cs1 (stereo not drawn)	-1%
COc1ccc(NC(=O)C(=O)NCCc2ccc(OC)c(OC)c2)c(OC)c1	-16%
CCCC1(CO)CCCN(C(=O)CCn2ccc(=O)[nH]c2=O)C1 (stereo not drawn)	-19%
COc1cc(Cl)ccc1OCc1nc2c(n1Cc1ccccc1)C(=O)N(Cc1ccccc1C#N)CCN2	-9%
CCc1cnc(N)nc1N(C)CCC(O)c1ccccc1 (stereo not drawn)	i
COC(=O)c1cn([C@H]2CO[C@H]3[C@@H]2OC[C@H]3OC(=O)Nc2ccccc2)nn1	7%[44.1 µM]
Cc1ccccc1N1CCCN(Cc2cccc(CCN)c2)CC1	8.9µM*
Cc1n[nH]c(C)c1C(N)C(=O)N1CC2(C)CN(C)CC(C)(C1)C2O (stereo not drawn)	-7%
C[C@@H](NC(=O)c1cccnc1)c1onc(-c2ccc(F)cc2)c1C(=O)O	-13%[44.1 µM]
O=C1CO[C@H]2CN(Cc3c[nH]c4ccccc34)C[C@H]2N1Cc1ccc(F)cc1	5µM*
Cc1nn(C)c(C)c1CCN(C)C(=O)C1Cn2cccc2C(=O)N1C (stereo not drawn)	-22%
COc1ccc(OC)c(NC(=O)c2c(OC)cc(=O)n3c2CCCC3)c1	7%
COc1ccc(C(=O)Nc2nc3c(s2)CCCC3)cc1Cl	-25%
O=C(Cc1ccc(OC(F)(F)F)cc1)N1CCC([C@@H]2CNC[C@H]2CO)CC1	-17%
CCC(C)NC(=O)CSc1c2c(nc3cc(Cl)ccc13)CCCC2 (stereo not drawn)	-9%
SMILES	Pf Dd2 inh
Cc1cccn2c(=O)cc(COc3cccc(NC(=O)Nc4cccc(Cl)c4)c3)nc12	i
CCNc1ncnc2sc3c(c12)CCN(C(=O)COC)C3	-9%
CC1Oc2ccc(NC(=O)c3ccc4c(c3)OCO4)cc2CN(Cc2ccccc2)C1=O (stereo not drawn)	-21%
COCCNc1ncccc1-c1noc([C@@H]2CCCN2C2CCN(C(C)=O)CC2)n1	i
CN1CCC(N[C@H]2C[C@@H](Cc3cc(C(C)(C)C)on3)C2(C)C)CC1	5µM*
COc1ccc(C2C(C(=O)Nc3ccc(C)cc3C)=C(C)Nc3nc(SC)nn32)cc1OC (stereo not drawn)	15%
Cc1ccccc1CN1Cc2nc(N3CCCC3)ccc2OCC1=O	10µM*
CCN(C(=O)CN1C(=O)c2ccccc2Sc2ccc(C(=O)OC)cc21)c1cccc(C)c1	11µM*
COc1ccccc1-c1[nH]nc2ncc(-c3cccc(O)c3)nc12	i
O=C(NCCc1ccncc1)C1c2ccccc2C(=O)N(C2CCCCC2)C12CCCCC2 (stereo not drawn)	10µM*
O=C(NC[C@H]1OC[C@@H](NC2CCC2)[C@@H]1O)c1ccncc1	-5%[44.1 µM]
CCNC(=O)[C@@H]1C[C@H](NC(=O)c2scnc2C)CN1Cc1nc(C)no1	0%
O=C(CN1C(=O)NC(c2ccccc2Cl)C2=C1COC2=O)NCc1ccc2c(c1)OCO2 (stereo not drawn)	i
CSCc1ccc(C(=O)N2CCOCC(O)(CN3CCCC3)C2)o1 (stereo not drawn)	-24%
COc1ccc2nc(CO[C@H]3CN(Cc4ccc(S(C)(=O)=O)cc4)C[C@H]3F)[nH]c2c1	i
COC(=O)c1ccc2nc(CO[C@H]3CN(Cc4ccc5ccccc5n4)C[C@H]3F)[nH]c2c1	8.9µM*
Clc1ccccc1C1Cn2cnc(-c3nc(-c4ccncc4)no3)c2CO1 (stereo not drawn)	5.6µM*
Cc1nc2ccccc2n1Cc1cn([C@@H]2CN[C@H](C(=O)O)C2)nn1	-2%
CC(=O)Nc1cccc(-c2ccc(COc3ccc4c(cnn4CCC(=O)O)c3)cc2)c1	i
COc1cncc(Nc2ncc(-c3cccnc3)c3c2OCC3)c1	-12%[44.1 µM]
COc1ccc(-n2nc3n(c2=O)CCN(Cc2ccc(F)cc2)C3)cc1	11%
CCn1c(SCC(=O)Nc2cc(Cl)ccc2OC)nc2c([nH]c3ccccc32)c1=O	i
COc1cncc(Nc2cnc3ccc(-c4ccccc4OC)nn23)c1	2.5µM*
Cn1cc(C(=O)N2CCC(N(Cc3ccccc3)C3CCOCC3)CC2)cn1	i
O=C1NCCOCCN(S(=O)(=O)c2cccc3cccnc23)[C@@H]2CCCC[C@H]12	-13%
SMILES	Pf Dd2 inh
CC(C)(C)OC(=O)N1CCC(c2c(C(=O)N3CCN(C(=O)c4ccco4)CC3)cnn2-c2cccc(Cl)c2)CC1	10µM*
Cc1ccc(C2Cn3nnc(C(=O)N4CCN(C(=O)c5ccccn5)CC4)c3CO2)cc1 (stereo not drawn)	i
COCCNC(=O)c1cc(-c2ccc(OC)cc2)nc2c1c(C1CCNC1)nn2C (stereo not drawn)	-28%
COCCCN1C(=O)c2[nH]nc(-c3ccccc3O)c2C1c1ccc(OCc2ccccc2)cc1 (stereo not drawn)	8.9µM*
CC(C)CC(=O)N[C@H](C)c1onc(-c2cccnc2)c1C(=O)O	5%[44.1 µM]
COc1ccc(C(=O)c2cn(Cc3cccc(C)c3)c3cc4c(cc3c2=O)OCCO4)cc1OC	7.9µM*
COc1ccc(OC)c(NC(=O)N2c3ccccc3CC2c2nc(C3CC3)no2)c1 (stereo not drawn)	-1%[5.79 µM]
FC(F)(F)c1cccc(C2=NOC3(CCCN(Cc4cccs4)C3)C2)c1 (stereo not drawn)	-18%
COc1ccc(-c2noc(N3CCC(C(=O)Nc4cccc(C)c4C)CC3)n2)cc1	-2%
COc1ccc(Cn2c(SCc3ccc(C(=O)NCc4cccs4)cc3)nc3ccncc32)cc1	7.9µM*
COc1cc(-c2ccc(C(F)(F)F)cn2)cc2c1OCCNC2	-11%
CN1CC2(CCN(C(=O)Cn3c(=O)oc4ccccc43)CC2)CC1C(=O)N1CCOCC1 (stereo not drawn)	-7%
C=CCNC(=O)[C@@H]1Cc2cn(Cc3cc(C)on3)c3cccc(c23)[C@H](CC(C)C)N1	-24%[44.1 µM]
O=C(NCCn1cccn1)c1ccc(C2CCNC2)cc1 (stereo not drawn)	-8%
Cn1c(SCC(=O)Nc2nc3ccccc3s2)ncc(C(=O)Nc2ccccc2)c1=O	22%
FC(F)(F)CN1C2CCC1CN(c1nncc3ccccc13)C2	-21%
CCOc1cc(=O)n2c(c1C(=O)Nc1cccc(OC)c1)CCCCC2	i
COc1cccc2cc(-c3nc(Nc4cccc(C)c4C)sc3C)c(=O)oc12	5%
COc1cccc(CNC(=O)[C@@H]2C[C@@H](O)CN2C2CCN(C(=O)c3cccnc3C)CC2)c1	-7%
CCOC(=O)c1c(NC(=O)CS(=O)(=O)c2ccc(Cl)cc2)sc2c1CCCC2	i
Cc1ccc(CN(Cc2ccco2)C(=O)COc2ccc(Cl)cc2Cl)cc1	-23%
